This is a sample that favours compounds with a hit; in the whole collection about 10% have one here.
CtBP-E1A inh = CtBP/E1A binding inhibition | AlphaScreen GST-E1A/His-CtBP binding, 1536-well; active compounds read low | AID 651724 | activity change, % (concentration not given with the values) | hit rate 0.49% among 340,000; in the data active means activity change below about -65%; inconclusive means mostly about -30% to -63%; further: on the % scale 0 is the no-effect control and ±100 the full control effect
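AlphaScreen with 125 nM GST-E1A and 125 nM His-CtBP (5X stocks) in Tris pH 8.0, 300 mM NaCl, BSA, Tween 20, TCEP. Compounds preincubated 2 h at 37 deg C, then glutathione donor/nickel acceptor beads added for 1 h at 37 deg C in dark.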
Six1-Eya2 blk = blocks human Six1 binding to Eya2 | Q15475+O00167 | AlphaScreen GST-Six1/His-Eya2 binding, biochemical; active compounds read low | activity change, % (no concentration beside the values) | hit rate 0.56% among 360,000; in the data active means activity change below about -65%; inconclusive means mostly about -30% to -63%; further: on the % scale 0 is the no-effect control and ±100 the full control effect
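GST-Six1 + His-Eya2 (5X stock: 250/500 nM); Tris pH 8.0, 300 mM NaCl, 0.05% BSA, 0.02% Tween 20; GSH donor/Ni acceptor beads; 1 h 37 °C dark; AlphaScreen readout.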
JMJD2A Tudor = inhibitors of human JMJD2A Tudor domain; hit rate 4.4% among 390,000; Potency, µM (top dose mostly 114 µM), for the others: at the top dose activity change, negative = inhibition, hits mostly inhibitors; AlphaScreen JMJD2A-Tudor / H3K4me3 peptide binding; O75164; further: potency means the concentration at half of the fitted maximal effect; on the % scale 0 is the no-effect control and ±100 the full control effect; nearly all actives have a fitted effect of over 50% in size
HP1b binding inh = HP1-beta chromodomain-methylated histone interaction inhibition; P83916; AlphaScreen HP1-beta / biotin-H3K9me3 peptide binding; Potency, µM (series often up to 114 µM), inactives show at the highest dose activity change, negative = inhibition, hits mostly inhibitors; hit rate 0.56% among 390,000; AID 540317; further: potency means the concentration at half of the fitted maximal effect; nearly all actives have a fitted effect of over 70% in size
Target sequence (P83916 whole entry, looked up): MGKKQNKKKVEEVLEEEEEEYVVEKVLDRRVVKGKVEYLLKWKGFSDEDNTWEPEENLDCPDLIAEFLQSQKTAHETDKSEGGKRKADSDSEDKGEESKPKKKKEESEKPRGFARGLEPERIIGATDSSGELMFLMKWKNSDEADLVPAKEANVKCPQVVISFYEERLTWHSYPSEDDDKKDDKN
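AlphaScreen: HP1-beta (50 nM) preformed 30 min with biotin-H3(1-18)K9me3 peptide (50 nM) in PBS pH 7.4, 0.01% Tween-20. Compound added for 30 min at RT, then streptavidin donor/nickel chelate acceptor beads (10 ug/mL) for 30 min.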
G9a block = inhibitors of human histone lysine methyltransferase G9a; Q96KQ7; G9a H3K9 monomethylation, AlphaScreen, 2 h; Potency, µM (series often up to 102 µM), inactives show at the top dose activity, negative = inhibition, hits mostly inhibitors; hit rate 8.8% among 350,000; further: potency means the concentration at half of the fitted maximal effect; on the % scale 0 is the no-effect control and ±100 the full control effect; nearly all actives have a fitted effect of over 75% in size
Target sequence (Q96KQ7 913-1193 limits assumed): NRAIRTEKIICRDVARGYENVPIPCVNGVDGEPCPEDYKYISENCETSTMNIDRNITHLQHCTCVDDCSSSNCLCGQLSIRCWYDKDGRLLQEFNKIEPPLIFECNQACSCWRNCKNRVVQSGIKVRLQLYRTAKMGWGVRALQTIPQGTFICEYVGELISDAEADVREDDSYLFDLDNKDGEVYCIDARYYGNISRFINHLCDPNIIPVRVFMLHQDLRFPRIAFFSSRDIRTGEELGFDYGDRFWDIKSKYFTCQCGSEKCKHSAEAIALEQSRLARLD
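Quantitative HTS format: methyltransferase activity on a biotin-tagged H3K9 peptide is measured by AlphaScreen, using a rabbit anti-monomethyl-H3K9 antibody with streptavidin donor and anti-IgG acceptor beads. Final levels are 20 nM enzyme, 500 nM peptide, 20 uM SAM; 2 h RT.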
BAZ2B block = inhibitors of human BAZ2B bromodomain; Potency, µM (titrated, usually from 114 µM), without a hit: at the highest dose activity change, negative = inhibition, hits mostly inhibitors; AID 504333; hit rate 4.4% among 360,000; Q9UIF8; AlphaScreen BAZ2B-H3K14Ac peptide displacement; further: potency means the concentration at half of the fitted maximal effect; on the % scale 0 is the no-effect control and ±100 the full control effect; nearly all actives have a fitted effect of over 60% in size
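AlphaScreen luminescence quantifies BAZ2B engagement of H3K14Ac peptide; the protein and biotinylated peptide are both at 50 nM final, buffer PBS pH 7.4 with 0.01% Tween-20, all steps at room temperature.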
* = called active by the depositor; [ ] = another dose, or the depositor's remark. Unless noted, the call rests on the fitted dose curve; in most records, active means well fitted inhibition curve with a large enough effect; inconclusive means small, poorly fitted or top-dose-only effect; inactive means no such curve, though single readings can be large or run the other way.

Results for NS(=O)(=O)c1ccc(CNC(=O)c2ccccc2SCC(=O)N2CCCC2)cc1 ?
CtBP-E1A inh: -24; Six1-Eya2 blk: 11; JMJD2A Tudor: -4%; HP1b binding inh: 26%; G9a block: 35µM*; BAZ2B block: 15%

How did Cc1c(P(=S)(c2ccccc2)c2ccccc2)c2ccccc2n1CCc1ccccc1 do in these assays?
JMJD2A Tudor: -22%

Results for CCOc1cc(NC(=S)NCCc2ccccc2)c(OCC)cc1NC(C)=O ?
CtBP-E1A inh: -1; Six1-Eya2 blk: 5; JMJD2A Tudor: -30%; HP1b binding inh: 9%; G9a block: 20%[12.7 µM]; BAZ2B block: inconclusive

Results for CC(=O)Sc1nc(-c2ccccc2)[nH]c1S(=O)(=O)c1ccc(C)cc1 ?
CtBP-E1A inh: -3; Six1-Eya2 blk: 0; JMJD2A Tudor: 13µM*; HP1b binding inh: inconclusive; G9a block: 2.2µM*; BAZ2B block: inconclusive

How did COc1ccccc1C(=O)NCC(=O)NC(C)c1ccc(-n2ccnc2)cc1 (centres undefined) do in these assays?
CtBP-E1A inh: 12; Six1-Eya2 blk: 4; JMJD2A Tudor: -20%; HP1b binding inh: 10%; G9a block: 10µM*; BAZ2B block: -2%

Results for CCOc1ccc(S(=O)(=O)Nc2cc(Sc3ncn[nH]3)c3oc(=O)sc3c2)cc1 ?
G9a block: 32µM*; BAZ2B block: inconclusive

How did CCC1(C)Cc2sc3c(=O)[nH]c(=S)[nH]c3c2CO1 (centres undefined) do in these assays?
Six1-Eya2 blk: -3; JMJD2A Tudor: -11%[11.4 µM]; HP1b binding inh: -1%; G9a block: 3.5µM*; BAZ2B block: inconclusive

Results for CCOC(=O)c1cccc(NS(=O)(=O)c2ccc3[nH]c4c(c3c2)CCCC4)c1 ?
JMJD2A Tudor: 28µM*; HP1b binding inh: inconclusive; G9a block: 14µM*; BAZ2B block: 40µM*

Results for COc1ccc(CN2C(=O)C(NC(=O)c3ccccc3OC)(C(F)(F)F)N=C2c2ccccc2)cc1 (centres undefined) ?
JMJD2A Tudor: -14%; HP1b binding inh: 30%; G9a block: 6%[59 µM]; BAZ2B block: -19%

Results for Cc1ccccc1OCC(=O)N(Cc1ccc(N(C)C)cc1)CC1CCCO1 (centres undefined) ?
JMJD2A Tudor: 45µM*; HP1b binding inh: inconclusive; G9a block: 16µM*; BAZ2B block: 32µM*

How did CC(C)NC(=O)N1Cc2cc(C(=O)NC3CCCC3)nc(-c3cccc(-c4cccnc4)c3)c2[C@H]1CCO do in these assays?
CtBP-E1A inh: 2; Six1-Eya2 blk: 4

What do the screens show for `COC(=O)[C@@]12C[C@@H](CC(=O)N3CCCCC3)C(=O)N(Cc3ccco3)C1=CCC(C)(C)C2`?
CtBP-E1A inh: 5; Six1-Eya2 blk: -7

Results for O=C(Nc1cccc(S(=O)(=O)NC2=NCCCCC2)c1)c1cc(-c2ccccc2)nc2ccccc12 ?
CtBP-E1A inh: -5; Six1-Eya2 blk: 1; JMJD2A Tudor: 3%; HP1b binding inh: 20%; G9a block: 17%[59 µM]; BAZ2B block: -3%

How did COCCn1c(SCC(=O)Nc2ccccc2OC)nnc1-c1ccco1 do in these assays?
CtBP-E1A inh: -15; Six1-Eya2 blk: 6; JMJD2A Tudor: 2%; HP1b binding inh: 4%; G9a block: 12%; BAZ2B block: -9%

What do the screens show for `OC(CSc1ccc(F)cc1)CN1CCN(c2ccccc2)CC1` (centres undefined)?
CtBP-E1A inh: -9; Six1-Eya2 blk: -5; JMJD2A Tudor: -30%; HP1b binding inh: 10%; G9a block: inconclusive; BAZ2B block: -18%

What do the screens show for `CCOC(=O)CSc1nnc(NC(=O)c2cccc([N+](=O)[O-])c2C)s1`?
CtBP-E1A inh: 0; Six1-Eya2 blk: -4; JMJD2A Tudor: -10%; HP1b binding inh: 31%; G9a block: 25µM*; BAZ2B block: -8%

What do the screens show for `O=C(c1ccc2nc(-c3ccco3)c(-c3ccco3)nc2c1)N1CCN(c2ncccn2)CC1`?
CtBP-E1A inh: 0; Six1-Eya2 blk: 0; JMJD2A Tudor: 89µM*; HP1b binding inh: 7%; G9a block: 35µM*; BAZ2B block: inconclusive

How did CCN(CC)c1ccc(/C=N/Nc2nc3ccccc3[nH]2)c(O)c1 do in these assays?
CtBP-E1A inh: inconclusive; Six1-Eya2 blk: 0; JMJD2A Tudor: 50µM*; HP1b binding inh: -16%; G9a block: inconclusive; BAZ2B block: 40µM*

Results for CCOC(=O)CSc1nc2ccc(N)cc2s1 ?
CtBP-E1A inh: 4; Six1-Eya2 blk: 0; JMJD2A Tudor: -18%; HP1b binding inh: 28%; G9a block: 32µM*; BAZ2B block: -6%

Results for COc1ccccc1/C=C/C(=O)Nc1ccc(S(=O)(=O)Nc2cc(C)nc(C)n2)cc1 ?
CtBP-E1A inh: -6; Six1-Eya2 blk: -12; JMJD2A Tudor: -10%; HP1b binding inh: 9%; G9a block: 35µM*; BAZ2B block: inconclusive

What do the screens show for `COc1ccc(OC)c(NC(=O)COC(=O)CCNc2ccccc2OC)c1`?
CtBP-E1A inh: -28; Six1-Eya2 blk: -27; JMJD2A Tudor: inconclusive; HP1b binding inh: -10%[57 µM]

Results for Cc1ccc(OCCCCNC2CCCC(C)C2C)c(C)c1 (centres undefined) ?
CtBP-E1A inh: -3; Six1-Eya2 blk: 0; JMJD2A Tudor: 20µM*; HP1b binding inh: inconclusive; G9a block: 13µM*; BAZ2B block: 22µM*

How did COc1ccc(OC)c(NC(=O)c2c(NC(=O)CCC(=O)O)sc3c2CCCCC3)c1 do in these assays?
CtBP-E1A inh: 12; Six1-Eya2 blk: -2; JMJD2A Tudor: inconclusive; HP1b binding inh: -19%; G9a block: 45µM*; BAZ2B block: -37%

What do the screens show for `Cc1noc(/C=C/c2ccco2)c1S(=O)(=O)N1CCC(C(=O)Nc2ccc(F)c(Cl)c2)CC1`?
JMJD2A Tudor: -16%; HP1b binding inh: 13%; G9a block: -36%[59 µM]

Results for CCN1/C(=C/c2cccc[n+]2C)Sc2ccc(OC)cc21 ?
Six1-Eya2 blk: -18; JMJD2A Tudor: 18µM*; HP1b binding inh: -3%; G9a block: 50µM*; BAZ2B block: -34%

Results for COc1ccccc1-c1n[nH]c(=S)o1 ?
CtBP-E1A inh: 5; Six1-Eya2 blk: 5; JMJD2A Tudor: -5%[11.4 µM]; HP1b binding inh: 7%; G9a block: inconclusive; BAZ2B block: 6%
